# Screens: PubChem BioAssay, Buhrlage Lab, Dana-Farber Cancer Institute and Novartis Institutes for BioMedical Research (Cambridge, Mass)
# This is a sample that favours compounds with a hit; in the whole collection about 13% have one here.
# USP7 inh – blocks human USP7 ubiquitin-rhodamine cleavage. Q93009. purified USP7, Ub-rhodamine cleavage fluorescence. inhibition, % at 20 µM. 47,000 compounds, 0.3% hits. AID 1645854
# Target sequence (Q93009 whole entry, looked up): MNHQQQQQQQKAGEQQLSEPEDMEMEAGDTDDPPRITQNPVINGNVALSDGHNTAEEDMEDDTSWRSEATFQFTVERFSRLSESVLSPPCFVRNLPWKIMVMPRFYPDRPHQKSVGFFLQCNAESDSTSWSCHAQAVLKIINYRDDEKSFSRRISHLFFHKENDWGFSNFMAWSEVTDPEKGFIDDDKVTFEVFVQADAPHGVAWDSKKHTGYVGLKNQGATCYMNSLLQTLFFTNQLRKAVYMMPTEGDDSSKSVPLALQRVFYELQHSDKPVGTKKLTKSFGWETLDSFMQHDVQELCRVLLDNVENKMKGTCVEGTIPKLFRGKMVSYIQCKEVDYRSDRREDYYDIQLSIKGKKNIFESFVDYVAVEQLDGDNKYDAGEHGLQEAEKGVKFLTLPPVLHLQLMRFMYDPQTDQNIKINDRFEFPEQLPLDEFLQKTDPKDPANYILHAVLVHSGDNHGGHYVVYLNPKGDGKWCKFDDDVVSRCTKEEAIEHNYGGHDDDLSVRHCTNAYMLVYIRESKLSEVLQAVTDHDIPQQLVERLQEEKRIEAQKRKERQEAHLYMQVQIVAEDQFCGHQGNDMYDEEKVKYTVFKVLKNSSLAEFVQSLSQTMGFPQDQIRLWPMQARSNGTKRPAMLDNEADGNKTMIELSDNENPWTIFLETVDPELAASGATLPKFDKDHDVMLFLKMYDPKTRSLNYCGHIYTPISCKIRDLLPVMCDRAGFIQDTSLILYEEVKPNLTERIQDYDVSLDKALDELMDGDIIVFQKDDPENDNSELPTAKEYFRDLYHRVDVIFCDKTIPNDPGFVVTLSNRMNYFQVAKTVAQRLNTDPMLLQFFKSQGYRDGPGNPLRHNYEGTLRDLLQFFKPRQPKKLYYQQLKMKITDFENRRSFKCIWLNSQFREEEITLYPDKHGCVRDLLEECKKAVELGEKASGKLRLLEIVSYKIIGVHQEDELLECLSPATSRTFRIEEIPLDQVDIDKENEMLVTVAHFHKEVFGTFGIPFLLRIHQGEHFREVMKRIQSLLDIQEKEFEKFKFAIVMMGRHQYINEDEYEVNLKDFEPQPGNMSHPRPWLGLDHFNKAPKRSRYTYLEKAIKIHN
# USP8 inh – human USP8 deubiquitinase inhibition | purified USP8, Ub-rhodamine cleavage fluorescence, 30 min | inhibition, % at 20 µM | 47,000 compounds, 4.2% hits | AID 1645853
# USP30 inh – inhibitors of human USP30 deubiquitinase; inhibition, % at 25 µM; 47,000 compounds, 5.3% hits; Q70CQ3; purified USP30, Ub-rhodamine cleavage fluorescence
# USP10 inh – blocks human USP10 ubiquitin-rhodamine cleavage | AID 1645856 | Q14694 | purified USP10, Ub-rhodamine fluorescence, 60 min | 47,000 compounds, 1.1% hits | inhibition, % at 20 µM
# UCHL1 block – inhibitors of human UCHL1 deubiquitinase | purified UCHL1, Ub-rhodamine cleavage fluorescence | 47,000 compounds, 0.2% hits | inhibition, % at 20 µM | P09936
# USP17 block – blocks human USP17 ubiquitin-rhodamine cleavage | A8MUK1 | purified USP17, Ub-rhodamine cleavage fluorescence, 3 h | inhibition, % at 50 µM | 47,000 compounds, 6.5% hits | AID 1645855
# * marks the source's active call; other numbers are inactive results; i = inactive; nt = no result given. Rule as the data show it: active = inhibition above about 30%; inactive = the rest.
SMILES,USP7 inh,USP8 inh,USP30 inh,USP10 inh,UCHL1 block,USP17 block
Cc1c(CN2CCC(C(=O)Nc3cccc(-c4cccc(F)c4)c3)CC2)cnn1C,-7,-10,31*,-2,2,-4
O=C1N[C@@H]2CN(C(=O)c3ccccc3C(F)(F)F)CC[C@H]2CO1,0,0,-16,1,0,9
Cc1ccn(-c2ccc(NC(=O)C3CCCCC3)cc2)n1,3,12,10,5,-1,57*
CC(C)n1nc2c(c1-c1ccc(F)cc1)[C@H]1CN(Cc3ccccn3)C[C@H]1C2,-4,-167,3,-8,-2,-22
COc1ccc(C)cc1Nc1cc(C)nc2nc(-c3ccco3)nn12,-31,-3,-23,-5,-38,17
Cn1c2ccccc2c(=O)c2c(=O)n(-c3ccccc3)c(-c3ccc(F)cc3)nc21,7,7,4,5,-1,43*
O=c1c2cnc(N3CCN(c4ccccc4)CC3)nc2ccn1Cc1cccnc1,4,10,17,2,0,14
Cc1ccc(NC(=O)CSc2nc(C)nc3c2oc2ccccc23)c(C)c1,5,-2,32*,-1,0,26
Cc1cccc(CSc2nnc(CN3CCOCC3)n2C)c1,-1,-6,3,-4,-1,-4
CSCCC(NS(=O)(=O)c1ccccc1C(F)(F)F)c1nnc2ccccn12 (configuration not stated),-1,3,-5,-1,0,-2
COc1ccc(C2C(C(=O)NCc3ccccc3)=C(C)Nc3ncnn32)cc1 (configuration not stated),2,0,-5,1,0,-15
COc1ccccc1-c1cnc(C(O)c2c(C)ccc3ccccc23)[nH]1 (configuration not stated),-12,3,-44,-1,1,-22
CCCNC(=O)CNc1cc(C)nc2nc(-c3cccnc3)nn12,6,-5,20,-3,0,13
Cc1cc(S(=O)(=O)C(CNC(=O)c2ccccc2F)c2cccnc2)ccc1F (configuration not stated),5,23,25,2,2,15
Brc1ccc(C2=CC(c3cccs3)n3c(nc4ccccc43)N2)s1 (configuration not stated),-74,42*,-279,-3,-59,-15
COc1ccc(Br)c(-c2nc(CS(=O)(=O)c3ccc(F)cc3)no2)c1,-13,26,38*,7,7,18
COc1ccc(C2c3[nH]c4ccccc4c3C[C@H]3C(=O)N(CCCN4CCOCC4)CC(=O)N23)cc1 (some centres not stated),-2,-11,-90,-2,-4,-28
CCn1c(C2CCN(S(=O)(=O)c3ccc4c(c3)CC(=O)N4C)C2)nc2cccnc21 (configuration not stated),-1,-3,-8,-4,0,-3
CC1(C)C(O)CCC2(C)C1CCC1(C)C2C(=O)C=C2[C@@H]3C[C@@](C)(C(=O)O)CCC3(C)CC[C@]21C (some centres not stated),7,3,49*,30,4,46*
CC(=O)N1CCO[C@@H]2CCN(C(=O)c3cnc(C)cn3)CC[C@H]21,-2,-198,-23,-5,-1,-40
O=C(CCc1ccccc1)Nc1cc(F)c2nc(N3CCCCC3)ccc2c1,-2,70*,-14,-3,-2,28
CC(C)CC(=O)N1CC(C(=O)Nc2ccc(F)cc2)C2(CCOCC2)C1 (configuration not stated),2,0,15,-1,1,46*
NC(=O)C[n+]1ccn2c(Nc3ccccc3)c(-c3ccccc3O)nc2c1,-91,73*,-65,-1,4,16
Cc1cccc(N2CCN(C(=O)CCn3c(=O)[nH]c4ccccc4c3=O)CC2)c1C,0,-13,36*,1,2,46*
Cc1nc2cc(-c3noc(-c4nn(C)c5ccccc45)n3)ccc2o1,11,-2,42*,-7,3,19
SMILES,USP7 inh,USP8 inh,USP30 inh,USP10 inh,UCHL1 block,USP17 block
O=C(COc1ncnc2ccccc12)Nc1ccc2c(c1)OC1(CCCC1)O2,-4,58*,10,10,8,60*
Cc1cccc(NC(=O)c2ccc(N3CCCC3)nn2)c1,1,-24,32*,2,0,-9
CCOc1cccc(CNC(=O)C2c3ccccc3CC(=O)N2CC)c1 (configuration not stated),-1,55*,2,1,3,27
CCOc1ccc(-c2nc(Cn3nnc(C(=O)Nc4ccccc4C)c3C)c(C)o2)cc1,7,19,43*,6,1,nt
CCOC(=O)N1CCN(C(=O)CCNS(=O)(=O)c2ccc3c(c2)CCN3C(=O)CC)CC1,-2,1,0,1,-1,-11
Cc1nc(-c2ccccc2)sc1C(=O)CSc1cccc(Cl)c1Cl,2,17,36*,8,-1,14
O=C(COC(=O)c1cc(=O)[nH]c2ccccc12)c1ccc(Cl)cc1,3,16,-9,-2,-3,-4
Fc1cc(CN2CCCC(c3nnc4n3CCNCC4)C2)ccc1N1CCCC1 (configuration not stated),-5,-51,-175,-5,-4,-45
O=c1[nH]c(C2CCN(S(=O)(=O)c3ccc(S(=O)(=O)NC4CC4)cc3)CC2)nc2c1nnn2Cc1c(Cl)cccc1Cl,13,32*,12,31*,5,28
Cc1ccc(NC(=O)c2cnc(N3CCN(C)CC3)nc2C)c(C)c1,0,5,14,0,1,1
Cc1ccc(C(=O)Nc2c(C(=O)N3CCN(c4cccc(C)c4)CC3)[nH]c3ccccc23)cc1,-11,-11,-352,0,0,-80
COc1ccc(CN2C[C@H]3C[C@H](C(=O)NC4CCC4)[C@@H](C2)O3)cc1,3,-10,6,2,2,-1
CC1CCN(CCNC(=O)c2cc3cn(C4CC4)cc3s2)CC1,-17,54*,-179,-7,-15,-19
Cc1ccc(NC(=O)c2nnn(-c3ccccc3)n2)cc1,-9,14,12,6,3,1
COc1ccccc1NC(=O)CN=C1NS(=O)(=O)C(c2ccc(F)cc2)=C1C,-1,6,-3,1,0,12
O=C(C1CCN(S(=O)(=O)c2cc(F)ccc2F)CC1)N1CCc2sccc2C1,-3,74*,-1,-4,0,33*
Cc1ccc(CNC(=O)Cn2c(C)cc(-c3nnc(C)o3)c2C)cc1,1,-2,7,-4,0,30*
O=C(NCCCN1CCC(Cc2ccccc2)CC1)C1CCCN(S(=O)(=O)N2CCC3(CC2)OCCO3)C1 (configuration not stated),6,9,29,-4,2,0
Cc1cc(O)c2c(=O)c3c(O)cccc3oc2c1O,-90,6,28,5,6,37*
CCOc1cccc(C(=O)Nc2nc(-c3ccc(OCC)c(OC)c3)ns2)c1,0,-7,6,-4,1,18
c1cncc(-c2cnc3sc(NCC4CCOCC4)nn23)c1,1,0,-1,4,0,-2
